# Measurements from PubChem BioAssay.
# The source made the active and inactive calls.
# Experiments:
# [1] = system: Plasmodium falciparum Sir2 (PF13_0152, Sir2A); test: pfSir2 binders on small-molecule microarrays, primary screen, biochemical, small-molecule microarray, 635 nm fluorescence (AID 1098); details: small-molecule microarray binding, fluorescence 635 nm; higher = more signal;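 further: score merges spot fluorescence intensity with its signal-to-noise ratio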
# [2] = small-molecule microarray binders of probe aDKK1, primary screen, biochemical, biotinylated probe, 635/667 nm fluorescence (AID 1099); details: higher = more signal;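 further: score merges 667nm spot fluorescence with signal to noise across triplicate slides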
# [3] = small-molecule microarray binders of probe aCHRDL2, primary screen, biochemical, biotinylated probe, 635/667 nm fluorescence (AID 1100); details: higher = more signal
# [4] = splicing luciferase reporter signal modulators, primary screen, spliceosome inhibition project, cell-based, HEK293, splice +/- reporter (AID 1101); details: luminescence, 24 h, higher = more signal, called active from +8 up or from −8 down;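 further: HEK293 cells carrying a splicing-competent luciferase reporter gene; test concentration not given here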
# [5] = target: Fibroblast growth factor 10 (Homo sapiens) (UniProt O15520); test: FGF10 binders on small-molecule microarrays, primary screen, biochemical, small-molecule microarray, 635 nm fluorescence (AID 1102); details: FGF10 binding, fluorescence 635 nm, higher = more signal
# Fibroblast growth factor 10 (Homo sapiens), sequence (O15520 whole entry, looked up): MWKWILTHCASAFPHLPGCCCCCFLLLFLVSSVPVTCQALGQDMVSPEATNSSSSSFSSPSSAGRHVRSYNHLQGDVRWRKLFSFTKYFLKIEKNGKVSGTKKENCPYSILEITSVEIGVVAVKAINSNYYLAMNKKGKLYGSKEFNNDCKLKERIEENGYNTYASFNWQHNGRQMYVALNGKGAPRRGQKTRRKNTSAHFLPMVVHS
# [6] = system: glycogen synthase kinase-3 (GSK3A per assay name; protocol says GSK3B); test: GSK3 binders on small-molecule microarrays, primary screen, biochemical, small-molecule microarray, 635 nm fluorescence, GSK3A (AID 1103); details: small-molecule microarray binding, fluorescence 635 nm; higher = more signal; further: the record names both GSK3A and GSK3B
# [7] = target: Epidermal growth factor receptor (Homo sapiens) (UniProt P00533); test: EGFR binders on small-molecule microarrays, primary screen, biochemical, small-molecule microarray, 635 nm fluorescence (AID 1104); details: EGFR binding, higher = more signal;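 further: score merges 667 nm emission intensity with spot signal to noise over triplicate slides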
# Epidermal growth factor receptor (Homo sapiens), sequence (P00533 whole entry, looked up): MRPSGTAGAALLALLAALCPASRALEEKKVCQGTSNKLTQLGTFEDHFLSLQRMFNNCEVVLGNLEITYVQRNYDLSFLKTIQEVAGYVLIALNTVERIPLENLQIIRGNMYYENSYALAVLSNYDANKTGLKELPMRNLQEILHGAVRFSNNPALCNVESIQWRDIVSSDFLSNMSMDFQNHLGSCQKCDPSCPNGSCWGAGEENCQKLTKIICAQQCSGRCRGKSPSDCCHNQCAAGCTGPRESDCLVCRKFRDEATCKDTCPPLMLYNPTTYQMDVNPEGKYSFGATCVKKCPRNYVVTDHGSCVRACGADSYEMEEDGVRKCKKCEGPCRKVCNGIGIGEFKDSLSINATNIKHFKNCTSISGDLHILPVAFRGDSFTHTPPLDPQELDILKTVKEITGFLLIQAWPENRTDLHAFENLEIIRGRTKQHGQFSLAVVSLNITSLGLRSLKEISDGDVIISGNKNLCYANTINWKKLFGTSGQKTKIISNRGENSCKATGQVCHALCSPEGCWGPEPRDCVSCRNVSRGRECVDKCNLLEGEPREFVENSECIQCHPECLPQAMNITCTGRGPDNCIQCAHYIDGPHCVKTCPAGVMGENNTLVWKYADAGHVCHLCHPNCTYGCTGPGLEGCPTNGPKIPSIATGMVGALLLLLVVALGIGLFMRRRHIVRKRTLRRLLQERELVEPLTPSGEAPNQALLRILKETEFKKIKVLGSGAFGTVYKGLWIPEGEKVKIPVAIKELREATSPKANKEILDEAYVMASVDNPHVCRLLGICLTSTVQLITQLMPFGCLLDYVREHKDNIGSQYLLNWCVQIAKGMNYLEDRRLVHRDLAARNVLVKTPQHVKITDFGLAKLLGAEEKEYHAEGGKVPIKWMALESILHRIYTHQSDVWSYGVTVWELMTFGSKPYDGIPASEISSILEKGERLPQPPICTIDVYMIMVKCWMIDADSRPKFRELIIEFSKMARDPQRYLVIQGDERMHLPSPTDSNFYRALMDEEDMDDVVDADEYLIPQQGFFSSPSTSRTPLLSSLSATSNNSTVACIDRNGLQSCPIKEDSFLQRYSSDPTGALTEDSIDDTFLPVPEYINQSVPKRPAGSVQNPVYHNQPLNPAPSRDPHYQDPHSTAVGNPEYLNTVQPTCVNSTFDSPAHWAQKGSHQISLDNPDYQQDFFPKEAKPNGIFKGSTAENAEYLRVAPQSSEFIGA
# [8] = target: Follistatin-related protein 3 (Homo sapiens) (UniProt O95633); test: FSTL3 binders on small-molecule microarrays, primary screen, biochemical, small-molecule microarray, 635 nm fluorescence (AID 1105); details: FSTL3 binding, higher = more signal;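 further: score merges emission near 667 nm and signal to noise per printed spot across three slides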
# Follistatin-related protein 3 (Homo sapiens), sequence (O95633 whole entry, looked up): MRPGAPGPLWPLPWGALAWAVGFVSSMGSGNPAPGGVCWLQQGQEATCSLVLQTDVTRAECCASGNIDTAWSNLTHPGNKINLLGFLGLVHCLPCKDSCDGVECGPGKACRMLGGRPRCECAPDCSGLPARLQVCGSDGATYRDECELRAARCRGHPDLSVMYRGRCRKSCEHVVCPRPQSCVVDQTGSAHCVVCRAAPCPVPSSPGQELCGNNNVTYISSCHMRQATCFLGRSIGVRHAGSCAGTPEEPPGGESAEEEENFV
# [9] = target: Dickkopf-related protein 1 (Homo sapiens) (UniProt O94907); test: DKK1 binders on small-molecule microarrays, primary screen, biochemical, small-molecule microarray, 635 nm fluorescence scan (AID 1106); details: DKK1 binding, higher = more signal;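 further: score merges emission near 667 nm with signal to noise over three replicate slides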
# Dickkopf-related protein 1 (Homo sapiens), sequence (O94907 whole entry, looked up): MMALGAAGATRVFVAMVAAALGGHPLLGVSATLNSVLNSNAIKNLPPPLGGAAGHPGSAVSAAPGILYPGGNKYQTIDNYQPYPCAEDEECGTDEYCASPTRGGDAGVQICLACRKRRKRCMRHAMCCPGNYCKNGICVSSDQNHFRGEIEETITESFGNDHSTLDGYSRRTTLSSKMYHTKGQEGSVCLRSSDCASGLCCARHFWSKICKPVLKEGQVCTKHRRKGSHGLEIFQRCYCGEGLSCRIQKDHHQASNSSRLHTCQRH
# [10] = system: Inhibin beta A chain (activin A); test: INHBA (activin A) binders on microarrays, primary screen, biochemical, small-molecule microarray, 635 nm fluorescence scan (AID 1107); details: small-molecule microarray binding, higher = more signal;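 further: mouse activin A protein probed at 4.33 µg/mL on printed slides; score merges bound-protein fluorescence near 667 nm with spot signal-to-noise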
# [11] = system: Human papillomavirus type 1a protein E7 (residues 44-93); test: HPV1a E7 fragment binders on microarrays, primary screen, biochemical, small-molecule microarray, residues 44-93, 635 nm fluorescence (AID 1108); details: small-molecule microarray binding, fluorescence 635 nm; higher = more signal;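 further: E7 fragment applied at 1 µg/mL in TBST for 1 h at 4 C; score combines spot fluorescence with its signal to noise ratio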
# [12] = modulators of HCV replicon luciferase signal, primary screen, HCV replication inhibitor project, Huh7 cells, luciferase reporter (AID 1109); details: 48 h, higher = more signal;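 further: huh7 hepatoma cells harbouring a luciferase neomycin HCV replicon reporter; luciferase luminescence as measure of HCV replicon replication; test concentration not given here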
# [13] = target: Left-right determination factor 2 (Homo sapiens) (UniProt O00292); test: LEFTY2 binders on small-molecule microarrays, primary screen, biochemical, small-molecule microarray, 635 nm fluorescence scan (AID 1110); details: LEFTY2 binding, higher = more signal
# Left-right determination factor 2 (Homo sapiens), sequence (O00292 whole entry, looked up): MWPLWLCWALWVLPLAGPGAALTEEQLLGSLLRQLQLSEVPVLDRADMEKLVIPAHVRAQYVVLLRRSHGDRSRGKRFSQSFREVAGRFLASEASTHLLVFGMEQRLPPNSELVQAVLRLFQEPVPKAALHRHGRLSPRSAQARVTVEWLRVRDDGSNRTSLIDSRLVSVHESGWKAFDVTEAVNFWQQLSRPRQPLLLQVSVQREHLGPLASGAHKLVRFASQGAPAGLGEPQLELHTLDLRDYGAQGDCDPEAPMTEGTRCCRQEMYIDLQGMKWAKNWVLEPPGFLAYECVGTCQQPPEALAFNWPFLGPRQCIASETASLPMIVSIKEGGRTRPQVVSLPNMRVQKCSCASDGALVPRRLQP
# [14] = target: Calmodulin-1 (Homo sapiens) (UniProt P0DP23); test: CALM1 binders on microarrays, EGTA buffer, profiling panel, biochemical, small-molecule microarray, Cy5-labelled CALM1 (AID 1111); details: Cy5-CALM1 binding fluorescence, higher = more signal;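 further: labelled calmodulin applied in Tris saline Tween buffer holding calcium plus EGTA and DTT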
# [15] = target: Calmodulin-1 (Homo sapiens) (UniProt P0DP23); test: calcium-bound CALM1 binders on microarrays, profiling panel, artefact control for SMM control-protein annotation, biochemical, small-molecule microarray, Cy5-labelled CALM1, plus calcium (AID 1112); details: Cy5-CALM1 binding fluorescence, higher = more signal;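 further: score merges spot fluorescence with signal to noise from triplicate slides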
# [16] = small-molecule microarray binders of probe aWnt5a, primary screen, biochemical, biotinylated probe, 635/667 nm fluorescence (AID 1113); details: higher = more signal;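 further: score merges 667 nm fluorescence intensity with signal-to-noise per printed feature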
# [17] = small-molecule microarray binders of probe aShh, primary screen, biochemical, biotinylated probe, 635/667 nm fluorescence (AID 1114); details: higher = more signal;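 further: probe is biotin-labelled aShh protein from a stem cell growth factor screen; measures binding of labelled protein to compounds printed on the slide; score merges feature fluorescence at 667 nm with signal-to-noise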
# [18] = small-molecule microarray binders of probe aNog, primary screen, biochemical, biotinylated probe, 635/667 nm fluorescence (AID 1115); details: higher = more signal;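 further: probe is biotinylated aNog protein used at 0.15 µg/mL for 1 h at 4 C; z-score combines 667 nm fluorescence of each spot with its signal to noise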
# [19] = target: Torsin-1A-interacting protein 1 (Homo sapiens) (UniProt Q5JTV8); test: LAP1 binders from COS7 cell lysate, primary screen, small-molecule microarray, 635/667 nm fluorescence (AID 1116); details: COS7-hLAP1 lysate binding, 635 nm fluorescence, higher = more signal
# Torsin-1A-interacting protein 1 (Homo sapiens), sequence (Q5JTV8 whole entry, looked up): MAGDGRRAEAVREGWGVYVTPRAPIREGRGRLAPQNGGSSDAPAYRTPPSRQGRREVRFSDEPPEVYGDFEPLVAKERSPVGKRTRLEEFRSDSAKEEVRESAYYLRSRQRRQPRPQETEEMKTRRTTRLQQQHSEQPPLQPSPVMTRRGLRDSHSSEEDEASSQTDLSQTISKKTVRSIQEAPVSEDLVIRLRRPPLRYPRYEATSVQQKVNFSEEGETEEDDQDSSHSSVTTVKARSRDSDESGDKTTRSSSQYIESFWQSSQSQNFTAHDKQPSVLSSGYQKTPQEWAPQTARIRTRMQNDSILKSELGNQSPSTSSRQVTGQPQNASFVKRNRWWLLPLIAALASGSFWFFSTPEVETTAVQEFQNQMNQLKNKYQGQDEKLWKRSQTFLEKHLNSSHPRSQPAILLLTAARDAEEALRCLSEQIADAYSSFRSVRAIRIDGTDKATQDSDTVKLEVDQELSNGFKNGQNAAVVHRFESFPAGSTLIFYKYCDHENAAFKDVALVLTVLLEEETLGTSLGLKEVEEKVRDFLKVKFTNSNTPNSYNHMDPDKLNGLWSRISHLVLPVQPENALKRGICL
# [20] = target: Alpha-bungarotoxin (Bungarus multicinctus) (UniProt P60615); test: alpha-bungarotoxin binders on microarray, profiling panel, artefact control for SMM control protein annotation, biochemical, small-molecule microarray, Alexa647 label, 635/667 nm fluorescence (AID 1117); details: alpha-BTX-A647 binding fluorescence, higher = more signal
# Alpha-bungarotoxin (Bungarus multicinctus), sequence (P60615 whole entry, looked up): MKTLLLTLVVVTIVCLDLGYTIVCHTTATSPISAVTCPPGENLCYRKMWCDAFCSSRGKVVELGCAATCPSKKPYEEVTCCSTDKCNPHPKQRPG
compound,measurement,setting,value
COc1ccc(C#Cc2ccc3c(c2)[C@]2(C(=O)N3)[C@H](C(=O)Nc3nc4ccccc4s3)[C@H]3C(=O)O[C@H](c4ccccc4)[C@H](c4ccccc4)N3[C@@H]2c2ccccc2OCCO)cc1,composite z-score,[1],0.465
same,composite z-score,[2],0.243
same,composite z-score,[3],-0.125
same,z-score,[4],0.17 (inactive)
same,composite z-score,[5],0.463
same,composite z-score,[6],0.933
same,composite z-score,[7],0.19
same,composite z-score,[8],0.821
same,composite z-score,[9],0.47
same,composite z-score,[10],0.648
same,composite z-score,[11],1.18
same,z-score,[12],-1.67
same,composite z-score,[13],0.282
same,composite z-score,[14],1.55
same,composite z-score,[15],0.436
same,composite z-score,[16],-0.0685
same,composite z-score,[17],-0.282
same,composite z-score,[18],-0.273
same,composite z-score,[19],0.471
same,composite z-score,[20],1.02
CC(=O)n1cc(C(O)C2C=CC3C(=O)N(c4ccccc4)C(=O)C3N2Nc2ccc(C(C)C)cc2)c2ccccc21 (stereo not given),composite z-score,[1],1.17
same,composite z-score,[2],0.389
same,composite z-score,[3],0.883
same,z-score,[4],0.811 (inactive)
same,composite z-score,[5],0.881
same,composite z-score,[6],1.1
same,composite z-score,[7],0.281
same,composite z-score,[8],0.766
same,composite z-score,[9],0.076
same,composite z-score,[10],1.02
same,composite z-score,[11],0.656
same,z-score,[12],-0.909
same,composite z-score,[13],-0.0688
same,composite z-score,[14],2.53
same,composite z-score,[15],1.38
same,composite z-score,[16],-0.0394
same,composite z-score,[17],0.0328
same,composite z-score,[18],1.41
same,composite z-score,[19],1.68
same,composite z-score,[20],1.6
CC1(C)C(=O)C(c2ccccc2)=C2CN3C(=O)N(CCc4ccccc4)C(=O)C3(Cc3ccc(C(F)(F)F)cc3)C=C21 (stereo not given),composite z-score,[1],0.9
same,composite z-score,[2],1.01
same,composite z-score,[3],1.12
same,z-score,[4],0.701 (inactive)
same,composite z-score,[5],0.472
same,composite z-score,[6],0.288
same,composite z-score,[7],-0.0744
same,composite z-score,[8],0.717
same,composite z-score,[9],-1.01
same,composite z-score,[10],0.721
same,composite z-score,[11],1.19
same,z-score,[12],-1.66
same,composite z-score,[13],-0.668
same,composite z-score,[14],1.36
same,composite z-score,[15],0.858
same,composite z-score,[16],0.0226
same,composite z-score,[17],1.05
same,composite z-score,[18],1.8
same,composite z-score,[19],0.393
same,composite z-score,[20],0.234
NC(=O)[C@H]1[C@@H]2C(=O)O[C@@H](c3ccccc3)[C@@H](c3ccccc3)N2[C@@H](c2ccc(O)cc2)[C@]12C(=O)Nc1ccc(C#CC3=CCCCC3)cc12,composite z-score,[1],-0.165
same,composite z-score,[2],-0.157
same,composite z-score,[3],0.724
same,z-score,[4],-1.67 (inactive)
same,composite z-score,[5],0.0647
same,composite z-score,[6],-0.229
same,composite z-score,[7],-0.433
same,composite z-score,[8],-0.0656
same,composite z-score,[9],-0.0761
same,composite z-score,[10],0.0756
same,composite z-score,[11],1.42
same,z-score,[12],-1.49
same,composite z-score,[13],-0.443
same,composite z-score,[14],0.0791
same,composite z-score,[15],-0.413
same,composite z-score,[16],-0.0792
same,composite z-score,[17],-0.279
same,composite z-score,[18],-0.185
same,composite z-score,[19],0.731
same,composite z-score,[20],1.02
CC(C)CCC[C@@H](C)[C@H]1CC[C@@]2(C)C3=C(CC[C@]12C)[C@@]1(C)CC[C@H](OC(=O)c2ccccc2)C(C)(C)C1CC3 (stereo not given in full),composite z-score,[1],0.238
same,composite z-score,[2],-0.279
same,composite z-score,[3],-0.501
same,z-score,[4],-1.54 (inactive)
same,composite z-score,[5],0.155
same,composite z-score,[6],0.21
same,composite z-score,[7],0.375
same,composite z-score,[8],0.429
same,composite z-score,[9],0.61
same,composite z-score,[10],-0.0754
same,composite z-score,[11],0.359
same,z-score,[12],-0.313
same,composite z-score,[13],0.593
same,composite z-score,[14],-0.0989
same,composite z-score,[15],-0.647
same,composite z-score,[16],-0.124
same,composite z-score,[17],-0.414
same,composite z-score,[18],-0.0252
same,composite z-score,[19],-0.251
same,composite z-score,[20],0.261
C=C(/C(=C/C[C@@H](OC(C)=O)c1ccc(CO)o1)c1cc(C(=O)OC)ccc1OC)C(C)C,composite z-score,[1],0.12
same,composite z-score,[2],-0.22
same,composite z-score,[3],-0.256
same,z-score,[4],0.227 (inactive)
same,composite z-score,[5],1.02
same,composite z-score,[6],0.469
same,composite z-score,[7],-0.132
same,composite z-score,[8],0.347
same,composite z-score,[9],0.251
same,composite z-score,[10],0.995
same,composite z-score,[11],0.443
same,z-score,[12],-0.9
same,composite z-score,[13],0.192
same,composite z-score,[14],0.189
same,composite z-score,[15],-0.657
same,composite z-score,[16],0.0251
same,composite z-score,[17],0.216
same,composite z-score,[18],0.141
same,composite z-score,[19],-0.144
same,composite z-score,[20],-0.0861
CCOC(=O)C[C@H]1[C@H](OC(=O)c2ccc(-c3ccccc3)cc2)[C@@H](NC(=O)Cc2ccc(OC)cc2)c2cc(OCCCO)ccc2N1C(=O)Cc1ccc(OC)cc1,composite z-score,[1],0.064
same,composite z-score,[2],0.288
same,composite z-score,[3],0.723
same,z-score,[4],-0.0344 (inactive)
same,composite z-score,[5],0.244
same,composite z-score,[6],-0.602
same,composite z-score,[7],0.0599
same,composite z-score,[8],-0.0955
same,composite z-score,[9],-0.276
same,composite z-score,[10],0.38
same,composite z-score,[11],0.102
same,z-score,[12],-0.261
same,composite z-score,[13],-0.0069
same,composite z-score,[14],0.655
same,composite z-score,[15],0.767
same,composite z-score,[16],-0.0114
same,composite z-score,[17],0.0952
same,composite z-score,[18],0.0759
same,composite z-score,[19],0.456
same,composite z-score,[20],0.913
CC(CO)N1C(=O)[C@@H]2[C@H]3C(=O)OCC=C[C@H]3OC23C=CCN(c2ccc(Cl)cc2)C(=O)[C@@H]13 (stereo not given in full),composite z-score,[1],1.93
same,composite z-score,[2],-0.125
same,composite z-score,[3],0.837
same,z-score,[4],-0.00913 (inactive)
same,composite z-score,[5],-1.59
same,composite z-score,[6],-0.501
same,composite z-score,[7],-2.15
same,composite z-score,[8],-2.43
same,composite z-score,[9],-1.92
same,composite z-score,[10],-3.56
same,composite z-score,[11],-0.716
same,z-score,[12],-0.205
same,composite z-score,[13],-2.63
same,composite z-score,[14],-0.669
same,composite z-score,[15],-0.934
same,composite z-score,[16],-0.178
same,composite z-score,[17],1.71
same,composite z-score,[18],-0.273
same,composite z-score,[19],-1.67
same,composite z-score,[20],-1.94
